High-throughput results from PubChem.
ROMK mod: human ROMK K+ channel modulation, primary screen | B-score at 10 µM | P48048 | Tet-inducible ROMK, thallium flux fluorescence; actives lie on both sides | actives 2% (n = 130,000);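 active = signal ratio slope over the read window, or its plate-corrected B-score, at least 3 SD from the plate mean, either direction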;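 also: B-score of the F/F0 ratio slope over 7 to 12 s after thallium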
S1P4 ag: activates the human S1P4 receptor; O95977; S1P4-expressing cell line, agonist reporter assay; activation, % at 4.98 µM; actives 0.35% (n = 220,000); AID 1509; in the data active = activation above about 11%;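 also: 0% = DMSO vehicle and 100% = reference agonist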
RAM inhibit: inhibitors of the yeast RAM network. inhibition, % at 50 µM. actives 1.8% (n = 190,000). S. cerevisiae dse1pr::URA3 reporter, 5-FOA growth OD615, 2 d; analog-sensitive cbk1-as2 kinase mutant strain;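 active = inhibition above a set limit, 3 SD over mean compound inhibition, cut at about 8.4% in these data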;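 also: 0% = DMSO-only wells with no growth and 100% = 10 µM 1-NA-PP1 full growth; inhibition rescues growth on 5-FOA so higher OD means more RAM inhibition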
S1P4 antagonist: blocks the human S1P4 receptor. O95977. S1P4-expressing cells, antagonist mode, reporter read-out. inhibition, % at 4.98 µM. actives 0.26% (n = 220,000). AID 1510; in the data active = inhibition above about 29%;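 also: 0% = wells stimulated with agonist and 100% = vehicle wells without agonist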
Cl transport mod: modulators of human KCC2 chloride dependent transport | Q9H2X9 | KCC2 cells, thallium flux FluoZin-2 fluorescence | B-score of Tl+ flux slope (higher = more flux/activation; lower = inhibition) at 10 µM | actives 2.2% (n = 190,000) | AID 1456;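 active = thallium flux slope and its plate-corrected score both differing from the plate sample mean at a set confidence after two filtering rounds, in either direction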;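 also: slope of fluorescence scaled to starting intensity during 10 to 20 s after thallium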
S1P3 antag: S1P3 (human) receptor antagonism | AID 485 | CHO S1P3 NFAT-BLA reporter, FRET fluorescence, antagonist mode | actives 0.27% (n = 170,000) | Q99500 | inhibition, % at 4.98 µM;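 active = inhibition above the plate cutoff, the mean inhibition of test wells on that plate plus 3 SD, cut at about 28% in these data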;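 also: cells challenged with S1P at its EC80 of 0.8 µM; blue over green emission ratio from cleaved BLA substrate after 4 h stimulation; 0% = S1P-stimulated wells and 100% = unstimulated DMSO-only wells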
ROMK hit retest: retested hit modulating human ROMK potassium channel; shares compounds with ROMK mod; ROMK thallium flux, fluorescence ratio; hits give low values; normalized thallium flux (F/F0 slope) at 10 µM; actives 54% (n = 3,000);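 active = Flux at 10 µM at least 3 SD below or above vehicle control mean in one or both replicates; inconclusive = no clear call, values can overlap the other calls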
An asterisk follows results filed as active; i = inactive; ? = inconclusive; . = no result given. An excerpt weighted towards active compounds, which were near 5.1% of everything screened.

SMILES	ROMK mod	S1P4 ag	RAM inhibit	S1P4 antagonist	Cl transport mod	S1P3 antag	ROMK hit retest
Cc1cnc(CNC(=O)c2ccc(OC3CCN(C(=O)C4CC4)CC3)cc2)cn1	1.8	-1	-1	4	-0.88	-5	.
Cc1ccc(NC(C#N)c2ccccc2OCc2ccccc2)cc1 (stereo not given)	.	-1	2	-9	-1.9	.	0.095
COc1ccc(/C=C2/SC(c3ccc(C)cc3)=NC2=O)cc1OC	-3.2*	0	4	7	.	.	0.053*
COCCNC(=O)C1CCCN(c2ncccn2)C1 (stereo not given)	.	-5	0	-7	2.4	2	.
Cc1nnc(SCc2cc(=O)[nH]c(/N=C(\N)Nc3ccccc3)n2)s1	.	1	.	7	0.7	3	.
COc1ccc(Nc2oc(COc3ccc(Cl)cc3)nc2C#N)cc1	.	-1	3	-9	.	8	.
COc1cc2c(cc1OC)CN(C(=S)Nc1ccc(C)cc1C)CC2	0.25	2	1	-14	-0.71	-4	.
COc1ccc(-c2nnn(CCc3nn[nH]n3)n2)cc1	.	3	.	-14	0.76	.	.
COc1ccc(/C=N\NC(=O)c2c(C)nc3ccc(Br)cn23)cc1	2.3*	2	0	-2	0.38	11	0.098*
CCN(CC)CCNC(=O)c1[nH]c2ccc(OCc3ccccc3)cc2c1C	-5*	0	-1	6	.	2	0.063*
Cc1nc(CS(=O)(=O)c2ccccn2)sc1C(=O)NNC(=O)c1ccc(Cl)cc1	0.88	0	.	10	0.3	4	.
Cc1c(NC(=O)/C(C#N)=C/c2ccc(-c3ccccc3Cl)o2)c(=O)n(-c2ccccc2)n1C	.	0	0	-12	-2.1	-18	0.056*
Oc1ccc(/C=N/NC(=S)N/N=C/c2ccc(O)cc2)cc1	3.3*	1	1	1	-0.34	13	0.093
CCOC(=O)Cc1csc(NC(=O)c2csc3c2CCCC3)n1	.	0	5	-12	-0.74	26	0.07
CCN(CCNC(=O)C1CCCN(Cc2nc(-c3ccc(OC)cc3)oc2C)C1)c1ccccc1 (stereo not given)	-3.9*	0	-1	11	0.7	9	0.059*
COn1c(C)c(C(C)=O)c2c3nonc3ccc21	-0.95	0	0	-18	-0.85	-8	.
O=C(CSc1ccc(Cl)cc1)N/N=C/c1cccnc1	1.1	-1	0	3	-0.27	-20	.
COc1ccc(C/C(O)=C(\C#N)c2nc3ccccc3s2)cc1	-3.1*	1	1	-13	-1.1	.	0.06*
CC(C)CCNC(=O)CCc1nnc(Cc2c[nH]c3ccccc23)o1	-0.25	0	0	10	-1.3	10	.
Fc1ccc(C2=NNC(=NCc3ccccc3)SC2)cc1F	-3*	-1	3	9	1.1	9	?
Cc1ccc(NS(=O)(=O)c2cc3c4c(cccc4c2)C(=O)NC3=O)cc1	1.7*	0	3	-7	0.84	-14	?
NC(=O)c1sc2nccc(Nc3ccccc3)c2c1N	.	0	1	-6	-0.52	72*	0.06*
CCCS(=O)(=O)c1c(S(=O)(=O)CCC)c2ccc(C(N)=O)cn2c1C(=O)c1ccc(OC)cc1	-2.7	0	0	-42	0.047	-22	0.061*
COc1ccccc1NC(=O)C(=N\O)/C(C)=N/O	-0.29	1	1	-7	0.42	-5	.
CCOC(=O)N1CCN(S(=O)(=O)c2ccc3c(c2)SCC(=O)N3)CC1	-4.3*	0	2	20	.	-3	0.061*
SMILES	ROMK mod	S1P4 ag	RAM inhibit	S1P4 antagonist	Cl transport mod	S1P3 antag	ROMK hit retest
COc1cc(/C=C(\C#N)C(=O)Nc2ccccc2C(=O)O)cc(Cl)c1OC	-4.6*	0	0	-1	-3	-11	0.057*
Cn1c(=O)c2cc3ccccc3nc2n(C)c1=O	-5.1*	1	.	6	0.06	-2	?
Cc1c(NC(=O)CC(=O)Nc2c(C)n(C)n(-c3ccccc3)c2=O)c(=O)n(-c2ccccc2)n1C	.	2	0	-29	-0.039	-35	.
COc1ccccc1-n1cc(-c2ccc([N+](=O)[O-])cc2)[nH]c1=S	-0.28	0	.	-6	0.043	4	.
CCC(C(=O)Nc1ccc(C(=O)N2CCCC2)cc1)c1ccccc1 (stereo not given)	-0.63	1	0	-3	.	-6	.
COc1cccc2sc(Nc3nnc(-c4ccc(F)cc4)o3)nc12	.	2	0	0	.	.	0.17*
CCOC(=O)C1=C(O)C(=O)N(CCCn2ccnc2)C1c1ccc(OC)cc1 (stereo not given)	-0.46	-1	4	-17	1.5	-6	.
CC1(C)C=Cc2c(c3c(c4c(=O)c(-c5ccc(O)cc5)coc24)OC(C)(C)CC3)O1	-0.14	-1	5	14	0.64	2	.
CC1CCCN(c2ccc([N+](=O)[O-])cc2C(=O)c2ccccc2)C1 (stereo not given)	2.3	2	9.6*	-2	-0.044	13	0.09
C=C1CCN([C@H](C(=O)NCc2ccccc2)C(C)C)S(=O)(=O)c2ccccc21	.	.	.	.	0.48	.	.
CCn1c(/C=C/Nc2ccccc2)[n+](CC)c2ccc(Cl)cc21	-3.2*	1	-1	-24	-1.6	8	?
O=C(Nc1cccc(S(=O)(=O)N2CCCCC2)c1)c1ccc2c(=O)n3c(nc2c1)CCCCC3	.	0	2	-7	-1.1	20	0.064*
COc1ccc(Cl)cc1NC(=S)NNC(=O)c1cccs1	0.12	1	0	-3	0.016	-12	.
Cc1ccc(O)c(C(CC(=O)NC(C)C)c2ccccc2)c1 (stereo not given)	1.7	1	0	-3	0.058	1	.
COc1ccc(N2C(=O)CC(N(Cc3ccco3)C(=O)CCC(=O)O)C2=O)cc1 (stereo not given)	-0.041	1	0	-4	0.19	10	.
COc1ccc(C=O)cc1COc1c(F)c(F)cc(F)c1F	3.9*	-2	2	-8	-0.55	.	0.091
O=C(NCCCN1CCOCC1)c1ccc(Sc2cccc(Cl)c2)c([N+](=O)[O-])c1	0.42	4	1	-16	-0.062	-8	.
O=C1Nc2ccccc2/C1=C/c1cnc(-c2ccccc2)[nH]1	.	0	.	13	0.8	2	0.048*
Cc1ccc(-n2nc(C)c3onc(C)c3c2=O)cc1	.	2	.	8	0.011	-6	.
CCOc1cc(/C=N/n2cnnc2)cc(Br)c1O	.	-1	1	-15	1.4	2	0.077
CCCCC(=O)Nc1ccc(Cl)cn1	.	-1	-1	-16	-1.9	11	.
CN(C)c1cc[n+](CC(=O)N2CCCc3ccccc32)cc1	-0.0077	3	2	2	0.32	-14	.
O=C1CNC(=S)N1CCc1ccccc1Cl	0.98	-2	.	6	0.0092	-2	.
COc1ccc(/C=C(/C#N)C(=O)Nc2ccccc2C)cc1C(=O)O	0.2	-1	5	-13	2	-2	.
COc1ccc(C(=O)C2CCCN(S(=O)(=O)c3cccnc3)C2)c(C)c1 (stereo not given)	-8.6*	2	1	-8	2.6	7	0.075
